Assay [1] in a line: qHTS assay to identify aromatase inhibitors - cell viability counter screen (AID 743084).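 Further: cells stimulated with testosterone during compound exposure; nearly all actives have a fitted effect of over 55% in size.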 In general terms: Quantitative high-throughput screening tests each substance at several concentrations.
The target in assay [2] is Aryl hydrocarbon receptor (Homo sapiens) (UniProt P35869). The experiment in a line: qHTS assay to identify small molecule that activate the aryl hydrocarbon receptor (AhR) signaling pathway (AID 743085). Further: nearly all actives have a fitted effect of over 15% in size. Further: potency means the concentration at half of the fitted maximal effect.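 On activation: HG2L7.5c1 human HepG2 liver cells with stably integrated DRE-driven firefly reporter; series mostly up to about 70 µM.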 In a few lines: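 HepG2 cells (HG2L7.5c1) stably carrying a firefly luciferase reporter driven by 20 dioxin responsive elements were exposed to compound for 24 h at 37C after a 5 h settling period; luminescence rise (ONE-Glo) indicated activation.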

The nature of assay [3]: qHTS assay to identify small molecule that activate the aryl hydrocarbon receptor (AhR) signaling pathway - cell viability counter screen (AID 743086).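 Further: HepG2 liver cells carrying the AhR DRE luciferase reporter; series mostly up to about 70 µM; nearly all actives have a fitted effect of over 45% in size.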 The essentials: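 HepG2-AhR-luc (HG2L7.5c1) cells, 4000/well, were preincubated 5 h at 37C, exposed to compound in qHTS format for 24 hr at 37C, then given CellTiter-Fluor for 30 min; viability was read as fluorescence in the reporter wells.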

Assay [4] has as its target Peroxisome proliferator-activated receptor gamma (Homo sapiens) (UniProt P37231). The assay can be described thus: qHTS assay to identify small molecule agonists of the peroxisome proliferator-activated receptor gamma (PPARg) signaling pathway (AID 743094; active means well fitted activation curve with a large enough effect in the signal ratio in the repeat runs, not every such curve was filed as active; the % refers to the signal ratio). In a few lines: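 Following 5 h plating at 37C, PPARg-bla HEK293H cells receive compound or DMSO for 17 h; fluorescence intensity is recorded after LiveBLAzer B/G loading for 1 h at room temperature.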

Assay [5] has the same target. The experiment in a line: qHTS assay to identify small molecule antagonists of the peroxisome proliferator-activated receptor gamma (PPARg) signaling pathway (AID 743191; calls by dose curve; further: series mostly up to about 63 µM; nearly all actives have a fitted effect of over 30% in size). In a few lines:
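GeneBLAzer PPARg UAS-bla HEK293H cells carrying a UAS-driven beta-lactamase reporter were plated at 3000 cells/well, preincubated 5 h at 37C, then given compound for 17 h at 37C; LiveBLAzer B/G FRET substrate was read after 1 h at room temperature.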

Assay [6] is described as follows: qHTS assay to identify small molecule antagonists of the peroxisome proliferator-activated receptor gamma (PPARg) signaling pathway - cell viability counter screen (AID 743194). Further: nearly all actives have a fitted effect of over 55% in size. In a few lines:
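PPARg-UAS-bla HEK293H cells were plated, rested 5 h at 37 C, then treated with compounds plus rosiglitazone (50 nM final) for 17 h at 37 C; viability was then read by CellTiter-Glo luminescence after 30 min at room temperature.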

A short description of assay [7]: qHTS assay for small molecule agonists of the antioxidant response element (ARE) signaling pathway (AID 743202; active means well fitted activation curve with a large enough effect in the signal ratio in the repeat runs, not every such curve was filed as active; the % refers to the signal ratio). In a few lines:
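Compounds delivered in DMSO to ARE-bla HepG2 cells (2,000 cells/well, pre-incubated 5 h) and left 16 h at 37 C. LiveBLAzer B/G FRET substrate then added for 2 h at RT before fluorescence reading.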

Assay [8] can be described thus: qHTS assay for small molecule agonists of the antioxidant response element (ARE) signaling pathway - cell viability counter screen (AID 743203; calls by dose curve; further: nearly all actives have a fitted effect of over 55% in size). The essentials:
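Compounds in DMSO were pinned onto ARE-bla HepG2 cells plated 5 hrs earlier at 2,000 cells/well. Sixteen hours later at 37C/5% CO2, CellTiter-Glo was added and luminescence measured after 30 min at room temperature.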

A short description of assay [9]: qHTS assay for small molecule activators of the heat shock response signaling pathway - cell viability counter screen (AID 743209). Further: nearly all actives have a fitted effect of over 50% in size. The essentials: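 Counter screen for cytotoxicity in HeLa HSE-bla reporter cells. Treatment was 5 h at 37 C; viability was detected by luminescent ATP assay (CellTiter-Glo) in the same wells as the beta-lactamase read.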
Assay [10] in a line: qHTS assay for small molecule activators of the heat shock response signaling pathway (AID 743210; active means well fitted activation curve with a large enough effect in the signal ratio in the repeat runs, with a control signal flat, not every such curve was filed as active; the % refers to the signal ratio;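 further: HeLa cells with beta-lactamase reporter driven by heat shock elements; series mostly up to about 63 µM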). The essentials: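 Reporter gene assay: HeLa cells stably bearing an HSE-bla construct, compound treatment 5 h at 37 C, LiveBLAzer substrate 2.5 h at RT, fluorescence intensity.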
The nature of assay [11]: qHTS assay to identify small molecule agonists of the peroxisome proliferator-activated receptor delta (PPARd) signaling pathway - cell viability counter screen (AID 743211). Further: nearly all actives have a fitted effect of over 55% in size. The essentials:
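PPARd-bla HEK293H cells (UAS-beta-lactamase reporter) were treated with compounds for 17 h at 37 C. Viability was then read in the same wells by CellTiter-Glo luminescence after 30 min at room temperature.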

Assay [12] can be described thus: qHTS assay to identify small molecule antagonists of the peroxisome proliferator-activated receptor delta (PPARd) signaling pathway - cell viability counter screen (AID 743213). Further: nearly all actives have a fitted effect of over 50% in size. The essentials:
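Luminescence from CellTiter-Glo, added after the bla read and incubated 30 min at room temperature, gives viability of HEK293H PPARd-bla cells exposed to compounds for 17 h at 37 C with 300 nM L165041.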

The nature of assay [13]: qHTS assay to identify small molecule agonists of the farnesoid-X-receptor (FXR) signaling pathway - cell viability counter screen (AID 743218). Further: nearly all actives have a fitted effect of over 45% in size. In a few lines: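 After 16 h at 37 C with test compounds, FXR-bla HEK 293T cells were given LiveBLAzer B/G substrate for 2 h at RT and then CellTiter-Glo; luminescence was taken after 30 min.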
Assay [14] can be described thus: qHTS assay to identify small molecule antagonists of the farnesoid-X-receptor (FXR) signaling pathway - cell viability counter screen (AID 743221; active means well fitted cell-killing curve with a large enough effect in the repeat runs, not every such curve was filed as active; further: nearly all actives have a fitted effect of over 50% in size). The essentials:
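FXR-UAS-bla HEK 293T cells were treated with test compounds plus chenodeoxycholic acid (50 uM final) for 16 h at 37 C. Cell viability in the same wells was then read as CellTiter-Glo luminescence after 30 min at room temperature.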

For assay [15], the target named is Vitamin D3 receptor (Homo sapiens) (UniProt P11473). The experiment in a line: qHTS assay to identify small molecule agonists of the vitamin D receptor (VDR) signaling pathway (AID 743222; calls by dose curve). The essentials:
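VDR-bla cells were seeded, left 4 h, treated with compounds in DMSO for 16 h, incubated 2 h at RT with B/G FRET substrate, and read for fluorescence.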

Assay [16] shares this target. The experiment in a line: qHTS assay to identify small molecule antagonists of the vitamin D receptor (VDR) signaling pathway (AID 743223; active means well fitted inhibition curve with a large enough effect in the signal ratio in the repeat runs, not every such curve was filed as active; the % refers to the signal ratio). The essentials: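 VDR-bla cells were plated, incubated 4 h at 37C, then given compound and 1alpha,25-dihydroxyvitamin D3 (3 nM final). After 16 h at 37C, LiveBLAzer B/G FRET substrate was added for 2 h at room temperature and fluorescence read.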

Assay [17] has as its target Peroxisome proliferator-activated receptor delta (Homo sapiens) (UniProt Q03181). The assay can be described thus: qHTS assay to identify small molecule antagonists of the peroxisome proliferator-activated receptor delta (PPARd) signaling pathway (AID 743215; active means well fitted inhibition curve with a large enough effect in the signal ratio in the repeat runs, not every such curve was filed as active; the % refers to the signal ratio;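 further: cells stimulated with agonist L165041 at 300 nM final during compound exposure; series mostly up to about 62 µM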). The essentials: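 With L165041 present at 300 nM final, compounds were incubated 17 h at 37 C on PPARd UAS-bla HEK293H cells. A FRET-based beta-lactamase substrate was then applied for 2 h at room temperature and fluorescence intensity recorded.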

Assay [18] has the same target. The experiment in a line: qHTS assay to identify small molecule agonists of the peroxisome proliferator-activated receptor delta (PPARd) signaling pathway (AID 743212; calls by dose curve). In a few lines:
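A PPARd-bla HEK293H line with beta-lactamase under an Upstream Activator Sequence is treated with compounds at 37 C. Substrate loading for 2 h at room temperature precedes the fluorescence measurement.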

Assay [19] addresses Bile acid receptor (Homo sapiens) (UniProt Q96RI1). The experiment in a line: qHTS assay to identify small molecule antagonists of the farnesoid-X-receptor (FXR) signaling pathway (AID 743217; active means well fitted inhibition curve with a large enough effect in the signal ratio in the repeat runs, not every such curve was filed as active; the % refers to the signal ratio). The essentials: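 In this cell-based antagonist screen, inhibition of CDCA-driven (50 uM final) UAS-beta-lactamase expression in HEK 293T cells was measured by FRET fluorescence following 16 h compound exposure at 37 °C.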

For assay [20] the target is unchanged. The assay can be described thus: qHTS assay to identify small molecule agonists of the farnesoid-X-receptor (FXR) signaling pathway (AID 743220; active means well fitted activation curve with a large enough effect in the signal ratio in the repeat runs, not every such curve was filed as active; the % refers to the signal ratio). The essentials: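 Beta-lactamase reporter under UAS control in GeneBLAzer FXR HEK 293T cells (5000/well) measured with LiveBLAzer FRET substrate after 2 h at room temperature. Compound exposure lasted 16 h at 37C.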

Results filed as inconclusive are left out. Values without a mark were called inactive. Activity calls are given as the source filed them. Unless noted, the call rests on the fitted dose curve; in most records, active means well fitted curve in the direction sought with a large enough effect in the repeat runs; inconclusive means weak or mixed curves; inactive means no such curve, though single readings can be large; an effect the other way counts as inactive or inconclusive.

Sequence of Peroxisome proliferator-activated receptor gamma (Homo sapiens) (P37231 whole entry, looked up): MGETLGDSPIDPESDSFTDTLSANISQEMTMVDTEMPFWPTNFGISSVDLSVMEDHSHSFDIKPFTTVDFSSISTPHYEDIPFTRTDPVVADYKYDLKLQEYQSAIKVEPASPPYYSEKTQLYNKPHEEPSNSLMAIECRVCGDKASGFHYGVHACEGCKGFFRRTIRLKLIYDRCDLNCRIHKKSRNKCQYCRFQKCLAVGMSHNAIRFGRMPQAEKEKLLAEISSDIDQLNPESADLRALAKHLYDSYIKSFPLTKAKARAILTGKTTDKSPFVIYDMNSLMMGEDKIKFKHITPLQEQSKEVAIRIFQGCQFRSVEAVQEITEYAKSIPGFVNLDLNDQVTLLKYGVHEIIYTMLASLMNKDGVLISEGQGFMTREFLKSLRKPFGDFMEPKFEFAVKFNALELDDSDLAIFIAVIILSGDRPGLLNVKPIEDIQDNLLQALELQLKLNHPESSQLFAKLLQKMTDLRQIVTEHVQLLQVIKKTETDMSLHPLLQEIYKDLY
Sequence of Bile acid receptor (Homo sapiens) (Q96RI1 whole entry, looked up): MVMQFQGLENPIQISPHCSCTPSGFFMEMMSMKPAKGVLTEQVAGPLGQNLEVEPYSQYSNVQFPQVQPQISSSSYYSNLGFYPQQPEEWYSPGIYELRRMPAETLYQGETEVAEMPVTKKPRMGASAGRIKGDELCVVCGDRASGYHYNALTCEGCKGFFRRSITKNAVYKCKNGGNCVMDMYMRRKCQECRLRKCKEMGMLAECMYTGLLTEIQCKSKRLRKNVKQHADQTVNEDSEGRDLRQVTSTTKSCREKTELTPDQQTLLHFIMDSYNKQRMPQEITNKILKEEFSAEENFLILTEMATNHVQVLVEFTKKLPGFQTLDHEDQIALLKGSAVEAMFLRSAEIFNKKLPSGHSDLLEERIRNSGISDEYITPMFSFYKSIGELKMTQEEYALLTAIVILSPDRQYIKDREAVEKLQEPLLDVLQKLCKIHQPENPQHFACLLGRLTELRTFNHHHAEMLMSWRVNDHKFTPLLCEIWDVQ
Sequence of Vitamin D3 receptor (Homo sapiens) (P11473 whole entry, looked up): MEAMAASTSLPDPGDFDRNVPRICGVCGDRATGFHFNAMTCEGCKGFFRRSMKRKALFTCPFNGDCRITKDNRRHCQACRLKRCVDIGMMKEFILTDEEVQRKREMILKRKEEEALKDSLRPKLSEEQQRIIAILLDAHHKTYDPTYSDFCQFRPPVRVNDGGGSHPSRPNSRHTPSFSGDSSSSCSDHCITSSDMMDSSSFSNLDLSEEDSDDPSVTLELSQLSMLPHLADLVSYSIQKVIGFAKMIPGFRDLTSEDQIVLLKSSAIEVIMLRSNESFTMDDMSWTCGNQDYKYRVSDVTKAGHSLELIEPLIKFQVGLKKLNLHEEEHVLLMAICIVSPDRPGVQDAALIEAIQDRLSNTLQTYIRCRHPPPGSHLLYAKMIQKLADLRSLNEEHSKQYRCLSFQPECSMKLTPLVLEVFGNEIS
Sequence of Aryl hydrocarbon receptor (Homo sapiens) (P35869 whole entry, looked up): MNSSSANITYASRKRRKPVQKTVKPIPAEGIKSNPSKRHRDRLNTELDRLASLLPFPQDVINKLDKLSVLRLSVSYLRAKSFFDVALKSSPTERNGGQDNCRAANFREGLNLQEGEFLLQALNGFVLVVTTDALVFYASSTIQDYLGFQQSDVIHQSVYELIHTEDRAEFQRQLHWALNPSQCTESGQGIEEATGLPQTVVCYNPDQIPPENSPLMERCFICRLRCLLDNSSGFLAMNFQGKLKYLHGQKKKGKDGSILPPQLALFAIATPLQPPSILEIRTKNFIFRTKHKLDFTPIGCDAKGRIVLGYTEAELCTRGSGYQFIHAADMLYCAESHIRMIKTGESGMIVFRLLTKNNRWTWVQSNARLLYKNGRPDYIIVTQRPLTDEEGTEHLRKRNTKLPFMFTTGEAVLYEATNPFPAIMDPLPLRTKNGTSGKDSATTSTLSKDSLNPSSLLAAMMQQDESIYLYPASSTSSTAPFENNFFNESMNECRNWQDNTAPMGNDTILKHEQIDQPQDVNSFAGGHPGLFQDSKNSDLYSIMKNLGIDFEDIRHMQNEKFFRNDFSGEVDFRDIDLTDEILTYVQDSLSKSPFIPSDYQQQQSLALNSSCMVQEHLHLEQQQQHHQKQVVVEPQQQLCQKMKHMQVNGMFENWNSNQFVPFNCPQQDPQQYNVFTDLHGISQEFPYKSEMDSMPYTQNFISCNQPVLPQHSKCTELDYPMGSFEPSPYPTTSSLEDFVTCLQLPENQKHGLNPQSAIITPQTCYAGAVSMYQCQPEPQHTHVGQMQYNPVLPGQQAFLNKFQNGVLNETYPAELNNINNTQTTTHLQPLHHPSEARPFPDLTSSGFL
Sequence of Peroxisome proliferator-activated receptor delta (Homo sapiens) (Q03181 whole entry, looked up): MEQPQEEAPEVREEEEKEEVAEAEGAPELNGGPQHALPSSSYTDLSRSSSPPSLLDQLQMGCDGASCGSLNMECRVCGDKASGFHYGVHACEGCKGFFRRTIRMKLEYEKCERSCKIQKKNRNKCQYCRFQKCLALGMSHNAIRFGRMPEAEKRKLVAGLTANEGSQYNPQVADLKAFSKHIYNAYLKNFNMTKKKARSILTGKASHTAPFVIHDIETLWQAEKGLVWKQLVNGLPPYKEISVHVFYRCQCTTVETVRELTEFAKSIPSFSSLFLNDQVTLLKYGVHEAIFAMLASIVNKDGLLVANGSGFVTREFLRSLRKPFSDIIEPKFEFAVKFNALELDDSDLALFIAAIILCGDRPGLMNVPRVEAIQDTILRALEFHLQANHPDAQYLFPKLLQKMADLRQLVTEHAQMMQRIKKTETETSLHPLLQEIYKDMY

On to `C=CC(=O)OCCCCCCCCCC`, for which the Potency result in assay [1], in [2], in [3], in assay [4], in [5] and in [6] was “inactive” in each case. The Potency result in [7], in assay [8], in assay [11], in [12], in assay [13] and in assay [14] was “inactive” in each case. For the same compound, the result in assay [9], in [10], in assay [15] and in [16] was inactive.

As to `CCCCCCCCCCCCSC#N`, the Potency result in [1], in assay [2], in assay [3], in assay [4], in assay [5] and in assay [6] was “inactive” throughout. Further, the Potency result in assay [7], in assay [8], in assay [11], in [12], in assay [13] and in assay [14] was “inactive” each time. The compound was classed as inactive in [9], in assay [17], in assay [15] and in assay [16].

Turning to `NC(=O)c1cc[n+](CC2=C(C(=O)[O-])N3C(=O)[C@@H](NC(=O)Cc4cccs4)[C@H]3SC2)cc1`, the Potency entry in [1], in assay [2], in [3], in assay [4], in assay [5] and in assay [6] was “inactive” throughout. Besides, the Potency entry in [8], in assay [11], in assay [18], in [12], in assay [13] and in assay [14] was “inactive” in each case. The outcome in assay [9], in assay [10], in [17], in [19], in assay [20] and in assay [15] was inactive.

Take `C=C[Si]1(C)O[Si](C)(C=C)O[Si](C)(C=C)O[Si](C)(C=C)O1` (centres undefined): the Potency result in assay [1], in [2], in [3], in assay [4], in assay [5] and in [6] was “inactive” throughout. In addition, the Potency result in assay [7], in assay [8], in assay [11], in assay [18], in [13] and in assay [14] was “inactive” in each case. Besides, the call in assay [15] and in [16] was inactive.

On to `CCCC(=O)OCc1ccccc1`, for which the Potency entry in [1], in [2], in assay [3], in assay [4], in assay [5] and in assay [6] was “inactive” throughout. Besides, the Potency entry in assay [7], in [8], in assay [18], in assay [12], in assay [13] and in assay [14] was “inactive” in each case. The compound was called inactive in assay [9], in assay [10], in assay [17], in assay [19] and in assay [20].

In the case of `OCCc1ccncc1`, the Potency entry in [1], in [2], in assay [3], in assay [4], in assay [5] and in assay [6] was “inactive” each time. The Potency result in assay [7], in [8], in assay [11], in assay [12], in assay [13] and in assay [14] was “inactive” each time. Also, the result in assay [9], in assay [10], in assay [19], in assay [20] and in [16] was inactive.

`CC(O)C(C)O` (centres undefined): the Potency result in assay [1], in [2], in assay [3], in [4], in assay [5] and in assay [6] was “inactive” each time. Also, the Potency entry in assay [7], in assay [8], in assay [11], in assay [18] and in assay [14] was “inactive” each time. For the same compound, the result in assay [9], in [10], in assay [17], in assay [15] and in assay [16] was inactive.

As to `CC(CN=Cc1ccccc1O)N=Cc1ccccc1O` (centres undefined), the Potency result in assay [1], in assay [3], in assay [4], in [5], in [6] and in assay [8] was “inactive” throughout. Further, the Potency entry in [11], in assay [18], in assay [12], in assay [13] and in [14] was “inactive” throughout. Moreover, in assay [2], the Potency was 27.3 µM (active). Besides, the compound was classed as inactive in assay [9], in assay [10] and in [17].
